The source of these data is PubChem BioAssay (NCATS).

Inconclusive results are not listed. A call without a number means that no potency is given here. Calls of active or inactive are those of the source. The call rests on the fitted dose curve; in most records, active means well fitted inhibition curve with a large enough effect; inconclusive means small, poorly fitted or top-dose-only effect; inactive means flat fitted curve, though single readings scatter. Bridge positions count the residues as written; N and C are the ends. Square brackets hold non-standard residues; d marks the D form. Peptide text beside a SMILES is read from it. * marks the point of attachment. ξ: configuration not given here. Octanoyl(6-Me) = CCC(C)CCCCC(=O)*; ξThr(3R) = C[C@@H](O)C(N)C(=O)O; dDab = NCC[C@@H](N)C(=O)O; Dab = NCC[C@H](N)C(=O)O

This test deals with Luciferin 4-monooxygenase (Photinus pyralis) (UniProt P08659). The test can be described thus: Biochemical firefly luciferase enzyme assay for NPC (AID 624030).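 Further: purified P. pyralis luciferase at 10 nM with luciferin and ATP substrate; nearly all actives have a fitted effect of over 70% in size.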 The settings on record: purified P. pyralis luciferase, luminescence, 5 min; series mostly up to 58.6 µM. Summed up: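 Direct inhibition of firefly luciferase enzyme (10 nM final, 50 mM Tris Acetate) assessed by luminescence within 5 minutes. Percent activity scaled between DMSO and PTC124 positive control, with concentration-effect curves classified by fit quality and response.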
Luciferin 4-monooxygenase (Photinus pyralis), sequence (P08659 whole entry, looked up): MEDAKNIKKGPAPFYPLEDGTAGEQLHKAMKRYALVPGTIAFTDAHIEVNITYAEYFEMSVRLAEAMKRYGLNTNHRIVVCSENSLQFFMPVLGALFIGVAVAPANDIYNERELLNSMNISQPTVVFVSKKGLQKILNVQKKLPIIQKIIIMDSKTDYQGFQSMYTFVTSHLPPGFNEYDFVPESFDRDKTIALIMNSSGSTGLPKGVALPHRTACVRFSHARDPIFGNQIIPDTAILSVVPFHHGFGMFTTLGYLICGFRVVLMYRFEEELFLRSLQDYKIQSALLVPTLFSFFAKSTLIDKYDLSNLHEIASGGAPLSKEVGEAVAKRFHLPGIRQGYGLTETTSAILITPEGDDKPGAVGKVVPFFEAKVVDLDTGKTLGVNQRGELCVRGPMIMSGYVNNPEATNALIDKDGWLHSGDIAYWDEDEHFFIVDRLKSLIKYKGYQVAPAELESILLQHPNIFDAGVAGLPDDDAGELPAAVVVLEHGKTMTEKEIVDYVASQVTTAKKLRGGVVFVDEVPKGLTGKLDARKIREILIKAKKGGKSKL

Consider `OCC1OC(OC2C(CO)OC(OC3C(CO)OC(O)C(O)C3O)C(O)C2O)C(O)C(O)C1O` (stereo unspecified), for which the Potency result is “inactive”.
As for `CC/C=C(/C(=O)N[C@@H]1C(=O)N2C(C(=O)OCOC(=O)C(C)(C)C)=C(COC(N)=O)CS[C@H]12)c1csc(N)n1`, the Potency result is “inactive”.
The entry for `CC1(C)SC2C(NC(=O)C(c3ccccc3)S(=O)(=O)O)C(=O)N2C1C(=O)O` (stereo unspecified) is “inactive”.
As to `C/C=C1\NC(=O)[C@H]2CSSCC/C=C\[C@H](CC(=O)N[C@H](C(C)C)C(=O)N2)OC(=O)C(C(C)C)NC1=O` (stereo partly specified), the Potency result was “inactive”.
With `CN[C@H](CC(C)C)C(=O)N[C@H]1C(=O)N[C@@H](CC(N)=O)C(=O)N[C@H]2C(=O)N[C@H]3C(=O)N[C@H](C(=O)N[C@H](C(=O)O)c4cc(O)cc(O)c4-c4cc3ccc4O)[C@H](O)c3ccc(c(Cl)c3)Oc3cc2cc(c3O[C@@H]2OC(CO)[C@@H](O)[C@H](O)[C@H]2O[C@H]2C[C@](C)(N)[C@H](O)[C@H](C)O2)Oc2ccc(cc2Cl)[C@H]1O` (stereo partly specified), the Potency result is “inactive”.
Regarding `C[N+](C)(CCOc1ccccc1)Cc1cccs1` (tested in a mixture with another compound), the Potency result was “inactive”.
As for `COCC1=C(C(=O)OC(C)OC(=O)OC(C)C)N2C(=O)C(NC(=O)/C(=N\OC)c3csc(N)n3)C2SC1` (stereo unspecified), the entry is “inactive”; as for `CCC(C)CCCCC(=O)N[C@@H](CCN)C(=O)N[C@H](C(=O)N[C@@H](CCN)C(=O)N[C@H]1CCNC(=O)C([C@@H](C)O)NC(=O)[C@@H](CCN)NC(=O)[C@H](CCN)NC(=O)[C@H](CC(C)C)NC(=O)[C@@H](CC(C)C)NC(=O)[C@H](CCN)NC1=O)[C@@H](C)O` (stereo partly drawn) ({Octanoyl(6-Me)}-[Dab]T[Dab][Dab][Dab][dL]L[Dab][dDab][ξThr(3R)]; lactam 4-C), “inactive”; as for `CC(=O)C[C@H]1[C@H](O[C@H]2[C@H](OC(C)C(=O)N[C@@H](C)C(=O)N[C@H](CCC(=O)N[C@@H](CCCCN)C(=O)N[C@H](C)C(=O)O)C(N)=O)[C@@H](NC(=O)O)C(O)O[C@@H]2CO)O[C@H](CO)[C@@H](O)[C@@H]1O` (stereo partly specified), “inactive”.
The entry for `OC[C@H]1O[C@H](OC/C=C/c2ccccc2)[C@H](O)[C@@H](O)[C@@H]1O` is “inactive”; for `C[N+]1(C)CCN(C[C@@](O)(c2ccccc2)C2CCCCC2)CC1` it is “inactive”; for `Cc1c(C)c2c(c(C)c1OC(=O)CCC(=O)OCCO)CC[C@](C)(CCC[C@H](C)CCC[C@H](C)CCCC(C)C)O2` it is “inactive”.
As for `c1ccc(C(OC2CCCN(CCc3ccc4c(c3)OCO4)C2)c2ccccc2)cc1` (stereo unspecified), the Potency entry was “inactive”.
As for `C/C=C(/CC[C@@H](C)[C@H]1CCC2C3=CC[C@H]4[C@H](C)[C@@H](O)CC[C@]4(C)C3CC[C@@]21C)C(C)C` (stereo partly specified), the entry is “inactive”.
For `CC[C@H](c1ccccc1)c1noc(CCN(CC)CC)n1`, the Potency result was “inactive”.
`CC(=O)O[C@H](C)OC(=O)[C@@H](C)c1ccc(-c2ccccc2)c(F)c1`: the Potency result is “inactive”.
The entry for `CC(=O)CC/C=C(\C)CC/C=C(/C)CC/C=C(\C)CCC=C(C)C` is “inactive”; for `CC#CCC(C)[C@H](O)/C=C/C1[C@H](O)C[C@@H]2C/C(=C\CCCC(=O)O)C[C@H]12` (stereo partly specified) it is “inactive”.
The entry for `CC1(C)S[C@@H]2[C@H](NC(=O)[C@H](N)c3ccccc3)C(=O)N2[C@@H]1C(=O)OCOC(=O)[C@@H]1N2C(=O)C[C@@H]2S(O)(O)C1(C)C` is “inactive”.
The entry for `O=S(=O)(O)OCC1OC(OC2(COS(=O)(=O)O)OC(COS(=O)(=O)O)C(OS(=O)(=O)O)C2OS(=O)(=O)O)C(OS(=O)(=O)O)C(OS(=O)(=O)O)C1OS(=O)(=O)O` (stereo unspecified) is “inactive”.
Consider `CC(=O)SC1CC2=CC(=O)CCC2(C)C2CCC3(C)C(CCC34CCC(=O)O4)C12` (stereo unspecified), for which the Potency entry is “inactive”.
The entry for `CC(NC(CCc1ccccc1)C(=O)O)C(=O)N1CCCC1C(=O)O` (stereo unspecified) is “inactive”.
Regarding `COc1ccc2c(C(=S)N(C)CC(=O)O)cccc2c1C(F)(F)F`, the Potency entry was “inactive”.
In the case of `NCCCCC(NC(=O)C1CCCN1C(=O)C1CSSCC(N)C(=O)NC(Cc2ccc(O)cc2)C(=O)NC(Cc2ccccc2)C(=O)NC(CCC(N)=O)C(=O)NC(CC(N)=O)C(=O)N1)C(=O)NCC(N)=O` (stereo unspecified), the Potency entry was “inactive”.
In the case of `O=C(CO)C(O)C(O)C(O)CO` (stereo unspecified), the Potency entry was “inactive”.
Turning to `OCC1(O)OC[C@@H](O)[C@H](O)[C@@H]1O` (stereo partly specified), the Potency result is “inactive”.
As for `NCCCCC(NC(=O)C1CCCN1C(=O)C1CSSCC(N)C(=O)NC(Cc2ccccc2)C(=O)NC(Cc2ccccc2)C(=O)NC(CCC(N)=O)C(=O)NC(CC(N)=O)C(=O)N1)C(=O)NCC(N)=O` (stereo unspecified) (H-CFFQNCPKG-NH2; disulfide 1-6; configuration not given here), the entry is “inactive”.
As for `CC(C)C[C@@H](NC(=O)[C@@H](COC(C)(C)C)NC(=O)[C@H](Cc1ccc(O)cc1)NC(=O)[C@@H](CO)NC(=O)[C@@H](Cc1c[nH]c2ccccc12)NC(=O)[C@@H](Cc1cnc[nH]1)NC(=O)[C@@H]1CCC(=O)N1)C(=O)N[C@H](CCCN=C(N)N)C(=O)N1CCC[C@H]1C(=O)NNC(N)=O`, the entry is “inactive”.
The entry for `CC(=O)OCC(=O)C1(O)CCC2C3CCC4=CC(=O)CCC4(C)C3(F)C(O)CC21C` (stereo unspecified) is “inactive”; for `CCC[C@H]1C[C@H](C(=O)NC(C(C)Cl)C2O[C@@H](SC)C(OP(=O)(O)O)[C@@H](O)[C@@H]2O)N(C)C1` (stereo partly specified) it is “inactive”; for `CO[C@@H]1[C@@H](OC2OC(C)C(OC3CC(C)(O)C(O)C(C)O3)C(N(C)C)C2O)[C@@H](CC=O)C[C@@H](C)[C@@H](OC2CCC(N(C)C)C(C)O2)/C=C/C=C/C[C@@H](C)OC(=O)C[C@H]1OC(C)=O` (stereo partly specified) it is “inactive”.
